Results published in the supplement of paper PMC6411743.
± gives the standard deviation of the averaged measurements. About 6,200 targets were measured; listed, in parts, are those with the largest changes and a random draw of the rest.

What was measured:
Experiment in all cases: NP40-soluble protein abundance relative to vehicle (solubility fold change) (ratio); higher = more soluble protein in presence of AMP-PNP
D6R9V8|Q9UKY7 = biological target: T1, D6R9V8|Q9UKY7 (UniProt Q9UKY7)
T1 sequence (whole entry): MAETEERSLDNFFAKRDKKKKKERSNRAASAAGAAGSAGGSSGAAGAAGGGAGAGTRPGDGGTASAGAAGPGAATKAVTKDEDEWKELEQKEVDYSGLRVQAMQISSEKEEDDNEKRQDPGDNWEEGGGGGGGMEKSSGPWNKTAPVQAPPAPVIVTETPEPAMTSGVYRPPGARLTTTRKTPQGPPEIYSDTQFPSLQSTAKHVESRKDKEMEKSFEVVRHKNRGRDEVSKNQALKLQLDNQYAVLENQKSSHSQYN
Summary of the method: (§1)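 Each value is a fold change relative to the detergent-processed vehicle, calculated per replicate from vsn-normalised intensities. Jurkat crude lysate received eight concentrations (0.1 to 10 mM) for 10 min at room temperature and 3 min at 37 °C, then was solubilised in 0.8% NP40 with benzonase (60 min, 4 °C). The ultracentrifuged supernatant was TMT-labelled and run by LC-MS/MS in three independent experiments.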

E9PNW4|E9PR17|P13987 = biological target: T2, E9PNW4|E9PR17|P13987 (UniProt P13987)
T2 sequence (whole entry): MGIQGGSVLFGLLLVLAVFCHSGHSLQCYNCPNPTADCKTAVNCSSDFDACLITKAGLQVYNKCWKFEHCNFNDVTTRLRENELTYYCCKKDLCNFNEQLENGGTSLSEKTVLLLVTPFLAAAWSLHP
Summary of the method: as §1

UniProt O43861|O43861-2 = biological target: T3, UniProt O43861|O43861-2
T3 sequence (whole entry): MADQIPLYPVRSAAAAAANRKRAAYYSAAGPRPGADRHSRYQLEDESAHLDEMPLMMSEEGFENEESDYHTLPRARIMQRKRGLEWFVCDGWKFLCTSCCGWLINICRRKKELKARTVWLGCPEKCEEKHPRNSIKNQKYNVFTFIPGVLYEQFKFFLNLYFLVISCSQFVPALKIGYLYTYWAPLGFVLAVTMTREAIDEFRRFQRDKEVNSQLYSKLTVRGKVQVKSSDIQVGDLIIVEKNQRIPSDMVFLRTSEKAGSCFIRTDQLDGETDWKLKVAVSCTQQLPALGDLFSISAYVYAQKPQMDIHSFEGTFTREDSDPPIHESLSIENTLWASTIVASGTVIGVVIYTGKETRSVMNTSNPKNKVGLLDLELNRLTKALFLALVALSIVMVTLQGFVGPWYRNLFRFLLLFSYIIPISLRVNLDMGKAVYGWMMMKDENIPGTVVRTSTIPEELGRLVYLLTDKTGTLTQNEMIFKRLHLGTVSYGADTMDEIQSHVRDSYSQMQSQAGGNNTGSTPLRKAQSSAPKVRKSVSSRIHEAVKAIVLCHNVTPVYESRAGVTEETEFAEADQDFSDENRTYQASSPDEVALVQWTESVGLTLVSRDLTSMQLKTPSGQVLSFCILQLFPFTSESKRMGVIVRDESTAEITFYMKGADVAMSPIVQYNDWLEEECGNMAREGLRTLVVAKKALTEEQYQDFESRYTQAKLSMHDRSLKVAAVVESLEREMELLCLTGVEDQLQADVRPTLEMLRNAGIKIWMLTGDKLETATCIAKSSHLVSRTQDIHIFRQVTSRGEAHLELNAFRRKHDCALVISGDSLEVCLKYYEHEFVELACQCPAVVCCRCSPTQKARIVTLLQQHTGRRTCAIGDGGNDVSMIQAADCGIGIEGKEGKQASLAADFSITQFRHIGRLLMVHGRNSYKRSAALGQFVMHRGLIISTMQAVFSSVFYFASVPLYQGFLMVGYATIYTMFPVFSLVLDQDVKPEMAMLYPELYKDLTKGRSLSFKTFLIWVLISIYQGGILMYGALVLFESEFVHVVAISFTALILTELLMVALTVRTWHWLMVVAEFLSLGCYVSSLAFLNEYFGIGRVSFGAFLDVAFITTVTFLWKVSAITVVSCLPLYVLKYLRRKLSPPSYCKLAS
Summary of the method: as §1

ZW10 = biological target: T4, ZW10 (UniProt O43264)
T4 sequence (whole entry): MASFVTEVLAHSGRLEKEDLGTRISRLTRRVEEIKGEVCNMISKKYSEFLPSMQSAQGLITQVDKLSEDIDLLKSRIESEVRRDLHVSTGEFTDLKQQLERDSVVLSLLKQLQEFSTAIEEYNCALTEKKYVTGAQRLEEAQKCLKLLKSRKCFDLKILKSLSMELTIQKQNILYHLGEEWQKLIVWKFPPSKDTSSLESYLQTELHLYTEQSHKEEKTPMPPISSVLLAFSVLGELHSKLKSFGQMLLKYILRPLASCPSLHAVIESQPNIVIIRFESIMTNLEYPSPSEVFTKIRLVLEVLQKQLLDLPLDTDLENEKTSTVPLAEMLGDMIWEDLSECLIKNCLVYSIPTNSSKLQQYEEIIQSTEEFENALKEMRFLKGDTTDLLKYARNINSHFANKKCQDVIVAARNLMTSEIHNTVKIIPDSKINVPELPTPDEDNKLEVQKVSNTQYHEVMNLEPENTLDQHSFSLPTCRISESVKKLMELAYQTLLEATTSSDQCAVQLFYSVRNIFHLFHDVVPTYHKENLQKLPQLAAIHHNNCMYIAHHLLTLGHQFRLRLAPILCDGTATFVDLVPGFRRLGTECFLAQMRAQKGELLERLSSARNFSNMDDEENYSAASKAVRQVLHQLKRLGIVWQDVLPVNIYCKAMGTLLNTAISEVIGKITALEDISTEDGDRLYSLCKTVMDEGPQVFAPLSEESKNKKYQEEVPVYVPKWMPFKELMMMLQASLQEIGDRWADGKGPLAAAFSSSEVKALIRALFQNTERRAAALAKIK
Summary of the method: as §1

## Nc1ncnc2c1ncn2[C@@H]1O[C@H](COP(=O)(O)OP(=O)(O)NP(=O)(O)O)[C@@H](O)[C@H]1O [adenylyl imidodiphosphate]
D6R9V8|Q9UKY7; concentration: 1mM
  NP40-soluble protein abundance: 1.03 ± 0.021
D6R9V8|Q9UKY7; concentration: 2mM
  NP40-soluble protein abundance: 1.09 ± 0.089
D6R9V8|Q9UKY7; concentration: 4mM
  NP40-soluble protein abundance: 1.03 ± 0.034
D6R9V8|Q9UKY7; concentration: 6mM
  NP40-soluble protein abundance: 1.04 ± 0.034
D6R9V8|Q9UKY7; concentration: 8mM
  NP40-soluble protein abundance: 0.993 ± 0.028
D6R9V8|Q9UKY7; concentration: 10mM
  NP40-soluble protein abundance: 1.05 ± 0.07
E9PNW4|E9PR17|P13987; concentration: 1mM
  NP40-soluble protein abundance: 1.05 ± 0.053
E9PNW4|E9PR17|P13987; concentration: 2mM
  NP40-soluble protein abundance: 1.11 ± 0.13
E9PNW4|E9PR17|P13987; concentration: 4mM
  NP40-soluble protein abundance: 1.03 ± 0.049
E9PNW4|E9PR17|P13987; concentration: 6mM
  NP40-soluble protein abundance: 1.07 ± 0.051
E9PNW4|E9PR17|P13987; concentration: 8mM
  NP40-soluble protein abundance: 1.1 ± 0.015
E9PNW4|E9PR17|P13987; concentration: 10mM
  NP40-soluble protein abundance: 1.06 ± 0.03
UniProt O43861|O43861-2; concentration: 1mM
  NP40-soluble protein abundance: 1.01 ± 0.022
UniProt O43861|O43861-2; concentration: 2mM
  NP40-soluble protein abundance: 1 ± 0.012
UniProt O43861|O43861-2; concentration: 4mM
  NP40-soluble protein abundance: 1.01 ± 0.025
UniProt O43861|O43861-2; concentration: 6mM
  NP40-soluble protein abundance: 0.986 ± 0.013
UniProt O43861|O43861-2; concentration: 8mM
  NP40-soluble protein abundance: 1 ± 0.041
UniProt O43861|O43861-2; concentration: 10mM
  NP40-soluble protein abundance: 1.024 ± 0.0049
ZW10; concentration: 1mM
  NP40-soluble protein abundance: 0.994 ± 0.031
ZW10; concentration: 2mM
  NP40-soluble protein abundance: 0.974 ± 0.043
ZW10; concentration: 4mM
  NP40-soluble protein abundance: 0.977 ± 0.047
ZW10; concentration: 6mM
  NP40-soluble protein abundance: 0.936 ± 0.064
ZW10; concentration: 8mM
  NP40-soluble protein abundance: 0.919 ± 0.081
ZW10; concentration: 10mM
  NP40-soluble protein abundance: 0.941 ± 0.07
